Laboratory results reported in PubChem BioAssay AID425 (Sanford-Burnham Center for Chemical Genomics, 2006).
The whole screen tested about 110,000 compounds, of which about 190 (0.17%) were called active. No stated cut-off is given here; in the data, active means inhibition above about 50%; inactive means the rest. The sample as a whole holds a higher share of actives than the screen did. Results with a measured potency or affinity are listed apart.

Target: Dual specificity protein phosphatase 6 (Rattus norvegicus) (UniProt Q64346)
Sequence (Q64346 whole entry, looked up): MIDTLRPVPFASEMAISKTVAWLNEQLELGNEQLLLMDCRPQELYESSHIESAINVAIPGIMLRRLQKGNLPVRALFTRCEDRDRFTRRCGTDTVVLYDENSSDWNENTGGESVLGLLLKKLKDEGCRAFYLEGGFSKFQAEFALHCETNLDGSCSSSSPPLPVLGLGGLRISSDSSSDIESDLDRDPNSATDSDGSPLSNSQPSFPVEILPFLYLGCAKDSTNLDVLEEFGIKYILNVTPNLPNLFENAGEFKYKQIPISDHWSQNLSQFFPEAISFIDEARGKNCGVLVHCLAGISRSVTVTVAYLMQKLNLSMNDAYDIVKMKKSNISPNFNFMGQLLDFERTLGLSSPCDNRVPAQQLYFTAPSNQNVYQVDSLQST
Assay: MKP-3 phosphatase inhibitors, primary screen, biochemical, rat enzyme, in vitro (AID 425);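 further: plate controls were vehicle for no effect and reference inhibitor for full effect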
Conditions: recombinant MKP-3 phosphatase activity, fluorescence; at 20 µM; hits give high values

Compound	inhibition
O=C(COc1ccc(Cl)cc1)N1CCN(Cc2ccc([N+](=O)[O-])cc2)CC1	-0.9% (inactive)
CCOc1c(P(=S)(N(C)C)N(C)C)c(C)nn1-c1ccccc1	-4.3% (inactive)
CCN1C(=O)/C(=C/c2ccc(OC)c3ccccc23)C(=O)NC1=S	2.2% (inactive)
O=c1c2ccccc2nc(-c2ccccc2F)n1-c1ccc(Cl)cc1	3.1% (inactive)
O=C1NC(=O)N(c2cccc(Br)c2)C(=O)/C1=C/c1ccco1	97.8% (active)
C=CCN1C(=O)/C(=C\C=C\c2ccco2)C(=O)NC1=S	83.7% (active)
COc1ccc(CN2C(=O)NC(=O)/C(=C\c3ccoc3)C2=O)cc1	5.2% (inactive)
CCOc1ccc(N2C(=O)NC(=O)/C(=C\c3ccc(C)o3)C2=O)cc1	3.6% (inactive)
CC(C)N1CCN(Cc2cc(Br)ccc2O)CC1	-1.8% (inactive)
CC(C)c1ccc(N2C(=O)NC(=O)/C(=C/c3ccco3)C2=O)cc1	4.9% (inactive)
Cc1ccc(C=C2C(=O)N(C)C(=O)N(C)C2=O)o1	-11.1% (inactive)
Oc1ccc(CC2CC3CCN2CC3)cc1O (stereo not given)	-5.2% (inactive)
COC(=O)CCCNC(=O)CN1CC(c2ccccc2)CC1=O (stereo not given)	-1.1% (inactive)
O=C(Nc1cccc(OC(=O)N2CCOCC2)c1)N1CCOCC1	0.2% (inactive)
CN(CN1C(=O)C(=O)c2cc([N+](=O)[O-])ccc21)[N+](=O)[O-]	86.6% (active)
C=CCN1C(=O)/C(=C\c2cccn2-c2cccc([N+](=O)[O-])c2)C(=O)NC1=S	94.7% (active)
O=C1NC(=O)N(Cc2ccccc2)C(=O)/C1=C\C=C\c1ccco1	3.4% (inactive)
O=C1NC(=S)N(c2ccccc2F)C(=O)C1=Cc1ccco1	99% (active)
O=C1NC(=O)N(c2ccc(Cl)cc2)C(=O)/C1=C/c1ccc(Br)o1	41.4% (inactive)
CN(C)C(=O)Oc1ccc([N+](=O)[O-])cc1	-1.2% (inactive)
O=C1NC(=S)N(c2cccc(Br)c2)C(=O)/C1=C/C=C/c1ccccc1	11.1% (inactive)
CCOc1ccc(N2C(=O)/C(=C/c3ccc(C)o3)C(=O)NC2=S)cc1	13.5% (inactive)
O=C1NC(=S)N(c2cccc(Br)c2)C(=O)/C1=C/c1ccco1	108% (active)
CN1CCN(Cc2nc3ccccc3n2C)CC1	-3% (inactive)

Compound	inhibition
CN1C(=O)NC(=O)/C(=C/c2ccc(Br)o2)C1=O	6% (inactive)
Clc1ccc(CCNCc2ccc3c(c2)OCO3)c(Cl)c1	1.1% (inactive)
CCCc1[nH]nc2c1C1(C(=O)N(CC(N)=O)c3ccccc31)C(C(=O)OC)=C(N)O2 (stereo not given)	-2.9% (inactive)
COc1ccc(N2C(=O)/C(=C/c3ccc(I)o3)C(=O)NC2=S)cc1	108% (active)
COc1ccc(N2C(=O)/C(=C/c3ccc(-c4cc(C(=O)O)ccc4Cl)o3)C(=O)NC2=S)cc1	9.5% (inactive)
CN1CCN(c2ccc(NC(=O)C(C)(C)C)cc2)CC1	-2.3% (inactive)
CCN1C(=O)/C(=C/c2ccoc2)C(=O)NC1=S	107% (active)
Cc1ccc2nc3c(cc2c1)CC1(C(=O)N(C)C(=O)N(C)C1=O)C1CCCCN31 (stereo not given)	-20.3% (inactive)
O=C(c1cc2c(s1)CCCC2)N1CCC2(CC1)OCCO2	-11.3% (inactive)
CC1CCC(C(=O)NC(C(=O)N2CCC3(CC2)OCCO3)C(C)C)CC1 (stereo not given)	-15.8% (inactive)
CN(C)c1ccc(C=C2C(=O)NC(=S)N(c3ccccc3F)C2=O)cc1	-0.6% (inactive)
CCC1(C)CC(CCNCc2ccccc2)(c2ccc(C)cc2)CCO1 (stereo not given)	-4% (inactive)
Cc1ccccc1C(=O)Nc1cc(Cl)c([N+](=O)[O-])cc1Cl	1.4% (inactive)
O=C1NC(=S)N(c2ccc(F)cc2)C(=O)/C1=C/c1ccc(Br)o1	90.9% (active)
Cc1ccc(C=C2C(=O)NC(=S)N(c3ccccc3F)C2=O)s1	3% (inactive)
O=[N+]([O-])c1ccc(N2CCN(Cc3ccccc3)CC2)c(Cl)c1	-2.4% (inactive)
O=C1NC(=S)N(c2ccc(Br)cc2)C(=O)/C1=C/c1ccc(-c2ccccc2C(=O)O)o1	4.4% (inactive)
CN1C(=O)NC(=O)/C(=C/c2ccc(I)o2)C1=O	-0.4% (inactive)
O=C1NC(=S)N(c2cccc(Cl)c2)C(=O)/C1=C/c1ccc(Cl)cc1	-0.2% (inactive)
CCOc1ccc(N2C(=O)/C(=C/c3ccco3)C(=O)NC2=S)cc1	107% (active)
CCOc1ccc2ccccc2c1/C=C1\C(=O)NC(=S)N(c2ccccc2)C1=O	0.5% (inactive)
CCOc1ccc(N2C(=O)/C(=C/c3ccc(Br)o3)C(=O)NC2=S)cc1	104% (active)
O=C1NC(=S)N(c2cccc(Br)c2)C(=O)/C1=C/c1cccs1	5.7% (inactive)
C=CCN1C(=O)/C(=C\c2cccn2-c2ccc([N+](=O)[O-])cc2)C(=O)NC1=S	37.5% (inactive)

Compound	inhibition
CCOC(=O)C1CCN(/C=C2/C(=O)NC(=O)N(Cc3ccco3)C2=O)CC1	-5.2% (inactive)
CCN1CCN(c2ccc(C(F)(F)F)cn2)CC1	2.1% (inactive)
Cc1cc(OCc2ccc(F)cc2)c2c3c(c(=O)oc2c1)CCCC3	2.6% (inactive)
C=CCN1C(=O)/C(=C\c2ccc(C)o2)C(=O)NC1=S	8.6% (inactive)
O=C1NC(=O)N(c2ccccc2)C(=O)/C1=C/c1ccoc1	4.9% (inactive)
O=C1c2ccccc2C2(c3ccc(Cl)cc3)NCCN12 (stereo not given)	-7.5% (inactive)
CCOc1ccc(N2C(=O)/C(=C/c3cc(Cl)ccc3O)C(=O)NC2=S)cc1	4.8% (inactive)
C=CCN1C(=O)NC(=O)C(=Cc2cccn2C)C1=O	2.3% (inactive)
O=C1N(CN2CCOCC2)c2ccccc2C1(O)c1c[nH]c2ccccc12 (stereo not given)	0.3% (inactive)
CCOc1ccc(N2C(=O)/C(=C/c3ccc(C)cc3)C(=O)NC2=S)cc1	2.5% (inactive)
CCC1(c2ccccc2)C(=O)NC(=O)N(C(=O)c2cccc(F)c2)C1=O (stereo not given)	-3.3% (inactive)
Cc1cccc(N2C(=O)NC(=O)C(=Cc3ccco3)C2=O)c1	2.3% (inactive)
CCN1C(=O)/C(=C/c2cccn2C)C(=O)NC1=S	108% (active)
O=C1NC(=S)N(c2ccccc2)C(=O)/C1=C/c1ccco1	102% (active)
O=[N+]([O-])c1ccc(N2CCNCC2)cc1NCCOc1ccccc1	3.6% (inactive)
O=C1NC(=S)N(c2ccc(Cl)cc2)C(=O)/C1=C/c1ccc(-c2ccccc2C(=O)O)o1	6.3% (inactive)
O=C1NC(=O)C(=Cc2ccc(OCc3cccc(C(=O)O)c3)cc2)C(=O)N1	-1% (inactive)
O=C(c1ccc(N2N=N2)cc1)c1ccc(N2N=N2)cc1	-3.2% (inactive)
CN(C)C(=O)Oc1ccc(OC(=O)c2ccccc2)cc1	-6.4% (inactive)
CN1C(=O)C(=Cc2cccn2-c2cccc([N+](=O)[O-])c2)C(=O)N(C)C1=O	4.9% (inactive)
Cn1cccc1/C=C1/C(=O)NC(=S)N(c2ccc(Cl)cc2)C1=O	77.8% (active)
Cn1cc(/C=C2\C(=O)NC(=O)N(Cc3ccccc3)C2=O)c2ccccc21	2.1% (inactive)
